Data as given in PubChem BioAssay AID743354 (Broad Institute, 2014).
Entries with a potency or affinity are not part of this list. Active and inactive are the calls of the source.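 Rule for the calls: active = cytotoxic signal drop with a fitted half-maximal concentration at most twice the top valid tested dose; inconclusive = flat fit with moderate signal loss, or poor fit quality; inactive = opposite effect, flat response, or potency beyond limit.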

Experiment: viability loss in HEK293 cells – cell-based, luminescence, dry powder, set 12, cytotoxicity control, dose response (AID 743354)
Settings: HEK293T viability, CellTiter-Glo ATP luminescence, 72 h; series mostly up to 26 µM; activity change, negative = cytotoxic: at the top concentration

| Structure (SMILES) | activity change, negative = cytotoxic |
| --- | --- |
| CN1c2ccc(-c3ccc(F)cc3)cc2[C@H]2[C@H](CCN2C(=O)Nc2ccc(F)cc2)[C@H]1CO | -6.51% (inactive) |
| CN(C)C(=O)c1ccc(N2CCN(C(=O)c3ccc4c(c3)OCO4)CC2)cc1 | -0.522% (inactive) |
| CN1c2ccc(-c3cccc(F)c3)cc2[C@H]2[C@H](CCN2C(=O)Cc2cccnc2)[C@H]1CO | -0.157% (inactive) |
| CNC(=O)c1ccc(N2CCN(C(=O)c3ccc4c(c3)OCO4)CC2)cc1 | -0.972% (inactive) |
| CN1c2ccc(-c3ccc(F)cc3)cc2[C@H]2[C@H](CCN2C(=O)Nc2cc(F)ccc2F)[C@H]1CO | -9.18% [at 23.5 µM] (inactive) |
| COc1cccc(NC(=O)N2CC[C@@H]3[C@@H](CO)N(C)c4ccc(-c5cccc(F)c5)cc4[C@@H]32)c1 | -1.77% (inactive) |
| CN1c2ccc(-c3cccc(F)c3)cc2[C@H]2[C@H](CCN2C(=O)c2ccc3c(c2)OCO3)[C@@H]1CO | 3.57% (inactive) |
| CC(=O)c1ccc(N2CCN(C(=O)c3ccc4c(c3)OCO4)[C@H](C)C2)cc1 | -0.499% (inactive) |
| COc1ccccc1NC(=O)N1CC[C@@H]2[C@@H](CO)N(C)c3ccc(-c4cccc(F)c4)cc3[C@@H]21 | -4.14% [at 23.5 µM] (inactive) |
| CCCCCCCC(=O)N1CC[C@@H]2[C@@H](CO)N(C)c3ccc(-c4cccc(F)c4)cc3[C@@H]21 | 3.9% (inactive) |
| CC(=O)c1ccc(N2CCN(C(=O)c3ccccc3Cl)CC2)cc1 | -1% (inactive) |
| CC(C)NC(=O)N1CC[C@@H]2[C@@H](CO)N(C)c3ccc(-c4cccc(F)c4)cc3[C@@H]21 | -2.92% (inactive) |
| CCC(=O)N1CC[C@@H]2[C@@H](CO)N(C)c3ccc(-c4ccc(F)cc4)cc3[C@@H]21 | 2.33% [at 23.5 µM] (inactive) |
